Potency data for seven molecules are collected here from PubChem BioAssay (Tox21).

Unmarked numbers belong to inactive results. Records with an inconclusive call do not appear. Activity calls are given as the source filed them. Unless noted, calls come from the whole dose curve; as a rule, active = well fitted curve in the direction sought with a large enough effect in the repeat runs; inconclusive = weak or mixed curves; inactive = no such curve, though single readings can be large; an effect the other way counts as inactive or inconclusive.

The target in assay [1] is Thyrotropin-releasing hormone receptor (Homo sapiens) (UniProt P34981). In words: qHTS assay to identify small molecule agonists of the thyrotropin-releasing hormone receptor (TRHR) signaling pathway (AID 1346891; calls by dose curve; note: series mostly up to about 58 µM). The method in brief:
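Readout was intracellular calcium fluorescence in TRHR-Hek293 cells. Cells were incubated 18 h, dye-loaded 2 h at 37 °C, and treated with compound in agonist mode.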
In general terms: Quantitative high-throughput screening tests each substance at several concentrations.

The nature of assay [2]: Caspase-3/7 induction in HepG2 cells by small molecules, qHTS assay (AID 1346978). Note: nearly all actives have a fitted effect of over 15% in size. The procedure, abridged: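 Caspase-3/7 induction was measured by Caspase-Glo 3/7 luminescence (30 min, room temperature) after a 17 hr compound exposure of wild-type HepG2 cells seeded at 2,000 per well and pre-incubated 5 hr.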
Assay [3] can be described thus: Caspase-3/7 induction in CHO-K1 cells by small molecules, qHTS cell viability counter screen (AID 1346979). Note: nearly all actives have a fitted effect of over 35% in size. Note: potency is the fitted concentration of half-maximal effect. The procedure, abridged:
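Following a 5hr settling period, CHO-K1 cells at 1,500 per well received DMSO-dissolved compounds. Cell viability was quantified 16hr later by CellTiter-Fluor fluorescence, measured after 1hr with reagent at 37C.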

Assay [4] is described as follows: Caspase-3/7 induction in CHO-K1 cells by small molecules, qHTS assay (AID 1346980). Note: nearly all actives have a fitted effect of over 15% in size. The method in brief:
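Luminescent Caspase-Glo 3/7 read (30min, room temperature) quantified apoptosis induction. Cells were wild-type CHO-K1, treated with compound for 17hr at 37 C and 5% CO2.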

Assay [5] is described as follows: Caspase-3/7 induction in HepG2 cells by small molecules, qHTS cell viability counter screen (AID 1346981). Note: nearly all actives have a fitted effect of over 30% in size. Note: potency is the fitted concentration of half-maximal effect. The procedure, abridged:
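Viability determined by CellTiter-Fluor fluorescence in HepG2 wells also used for the luminescent Caspase-Glo 3/7 read. Compounds were present for 16 hr at 37 C, 5% CO2 before reagent addition.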

Assay [6] addresses Acetylcholinesterase (Homo sapiens) (UniProt P22303). In words: Acetylcholinesterase (AChE) small molecule antagonists: colormetric cell-based qHTS assay (AID 1347395; calls by dose curve; note: nearly all actives have a fitted effect of over 30% in size). The procedure, abridged:
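After overnight attachment at 37 C, SH-SY5Y cells get 30 min compound exposure; detection cocktail (acetylthiocholine, DTNB) then incubates 90 min at 37 C, and absorbance reflects AChE-generated thiocholine.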

Assay [7] shares this target. In words: Acetylcholinesterase (AChE) small molecule antagonists: enzyme-based qHTS assay (AID 1347397; calls by dose curve; note: nearly all actives have a fitted effect of over 55% in size). The note with it: Potency: AChE enzyme activity inhibition. The method in brief: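 rhAChE 50 mU/mL (dispensed) + cpd or DMSO, 30 min RT; add DTNB/acetylthiocholine cocktail, 10 min RT; colorimetric thiocholine readout. qHTS, 1536-well format.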
Assay [8] shares this target. In words: Acetylcholinesterase (AChE) small molecule antagonists: fluorescence cell-based qHTS assay (AID 1347398; calls by dose curve; note: nearly all actives have a fitted effect of over 50% in size). The note with it: Potency: AChE activity. The procedure, abridged: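 Read-out is Thiolite Green fluorescence at Ex/Em = 490/520 nm, formed by reaction with thiocholine released when cellular AChE in SH-SY5Y cells hydrolyzes acetylthiocholine. Compounds were preincubated 30 min at 37 C before substrate.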

Assay [9] deals with Cytochrome P450 2D6 (Homo sapiens) (UniProt P10635). As to the kind of experiment: Cytochrome P450 Family 2 Subfamily D Member 6 (CYP2D6) small molecule antagonists: luciferase reporter qHTS assay (AID 1671196). Note: nearly all actives have a fitted effect of over 50% in size. Note: potency is the fitted concentration of half-maximal effect. The method in brief:
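Each well received CYP2D6 with its proluciferin substrate and chemical, sat 10 min, then got NADPH regeneration solution for 1 h at room temperature. Luminescence in RLU served as the activity measure.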
Background: In a reporter assay the amount or activity of a reporter protein is the signal.

Assay [10] concerns the target Cytochrome P450 2C19 (Homo sapiens) (UniProt P33261). In words: Cytochrome P450 Family 2 Subfamily C Member 19 (CYP2C19) small molecule antagonists: luciferase reporter qHTS assay (AID 1671197). Note: nearly all actives have a fitted effect of over 65% in size. Note: potency is the fitted concentration of half-maximal effect. The method in brief:
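P450-Glo CYP2C19 screening system; proluciferin substrate; DMSO compound stocks; 10 min RT preincubation; NADPH regeneration, 1 h at 37C; luciferin detection reagent, 20 min RT; luminescence as RLU.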

For assay [11], the target named is Cytochrome P450 2C9 (Homo sapiens) (UniProt P11712). In words: Cytochrome P450 Family 2 Subfamily C Member 9 (CYP2C9) small molecule antagonists: luciferase reporter qHTS assay (AID 1671198). Note: nearly all actives have a fitted effect of over 50% in size. Note: potency is the fitted concentration of half-maximal effect. The method in brief: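 Enzyme-substrate mix preincubated with compound 10 min at room temperature; reaction started with NADPH regeneration solution, 1 h 37C. Luminescent luciferin product read after 20 min detection reagent.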

In assay [12] the target is Cytochrome P450 1A2 (Homo sapiens) (UniProt P05177). As to the kind of experiment: Cytochrome P450 Family 1 Subfamily A Member 2 (CYP1A2) small molecule antagonists: luciferase reporter qHTS assay (AID 1671199). Note: nearly all actives have a fitted effect of over 50% in size. Note: potency is the fitted concentration of half-maximal effect. The procedure, abridged:
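Enzymatic CYP1A2 assay, human, luminescent: 10 min compound–enzyme–substrate preincubation, 1 h NADPH-dependent turnover, 20 min detection step, room temperature throughout. Reduced light indicates lower CYP1A2 activity.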

Assay [13] deals with Cytochrome P450 3A4 (Homo sapiens) (UniProt P08684). In words: Cytochrome P450 Family 3 Subfamily A Member 4 (CYP3A4) small molecule antagonists: luciferase reporter qHTS assay (AID 1671201). Note: nearly all actives have a fitted effect of over 50% in size. Note: potency is the fitted concentration of half-maximal effect. The method in brief:
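CYP3A4 activity was followed with a P450-Glo proluciferin substrate. Test compounds in DMSO were preincubated 10 min; NADPH regeneration then ran 1 h, and light output was read 20 min after detection reagent.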

Assay [14] can be described thus: Human pregnane X receptor (PXR) small molecule agonists, qHTS cell viability counter screen (AID 1346977). Note: nearly all actives have a fitted effect of over 50% in size. The method in brief:
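In each well, the PXR reporter HepG2 line was checked for viability: CellTiter-Fluor reagent added 23hr post-dosing, fluorescence read after 1hr incubation at 37C.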

The target in assay [15] is Nuclear receptor subfamily 1 group I member 2 (Homo sapiens) (UniProt O75469). In words: Human pregnane X receptor (PXR) small molecule agonists, qHTS assay (AID 1346982). Note: nearly all actives have a fitted effect of over 35% in size. Note: potency is the fitted concentration of half-maximal effect. The method in brief: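 Compound-induced hPXR transactivation of a CYP3A4 luciferase reporter was scored in HepG2 PXR-Luc cells over 24 hr at 37 C, 5% CO2, by luminescence.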
Assay [16] concerns the target Acetylcholinesterase (Homo sapiens) (UniProt P22303). In words: Acetylcholinesterase (AChE) small molecule antagonists: enzyme-based qHTS assay with human liver microsomes (AID 1347399; calls by dose curve; note: nearly all actives have a fitted effect of over 60% in size). The note with it: Potency: qHTS inhibition. The method in brief:
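Recombinant human AChE (50 mU/mL in the enzyme mix) and human liver microsomes (0.25 mg/mL final) were preincubated with compound and NADPH (0.25 mg/mL final) for 30 min at 37 C. Acetylthiocholine/DTNB was then added; thiocholine was read colorimetrically after 10 min at room temperature.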

For assay [17], the target named is Voltage-gated inwardly rectifying potassium channel KCNH2 (Homo sapiens) (UniProt Q12809). As to the kind of experiment: Human Ether-a-go-go-Related Gene (hERG) channel small molecule antagonists: fluorescence cell-based qHTS assay (AID 1671200). The procedure, abridged: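 In this thallium-flux screen, overnight-cultured U2OS cells bearing the channel are dye-loaded in darkness for an hour, rested 10 min at room temperature, and then monitored kinetically at 480/540 nm for two minutes post-stimulus.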
(In general: The hERG channel carries a current that helps repolarise heart muscle cells.)

Cytochrome P450 2C19 (Homo sapiens), sequence (P33261 whole entry, looked up): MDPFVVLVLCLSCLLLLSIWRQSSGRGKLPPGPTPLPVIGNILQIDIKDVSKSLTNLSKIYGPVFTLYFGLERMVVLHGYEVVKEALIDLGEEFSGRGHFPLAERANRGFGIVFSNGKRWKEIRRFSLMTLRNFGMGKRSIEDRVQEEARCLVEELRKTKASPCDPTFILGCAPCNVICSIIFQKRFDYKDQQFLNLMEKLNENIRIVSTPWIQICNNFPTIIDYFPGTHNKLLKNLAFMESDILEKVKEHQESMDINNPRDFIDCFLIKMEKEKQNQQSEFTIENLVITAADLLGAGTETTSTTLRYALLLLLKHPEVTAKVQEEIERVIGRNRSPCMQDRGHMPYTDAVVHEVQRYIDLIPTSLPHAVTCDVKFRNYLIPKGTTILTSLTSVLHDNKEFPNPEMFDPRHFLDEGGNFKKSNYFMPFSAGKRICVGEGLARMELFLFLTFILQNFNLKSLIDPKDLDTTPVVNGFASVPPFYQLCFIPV
Cytochrome P450 3A4 (Homo sapiens), sequence (P08684 whole entry, looked up): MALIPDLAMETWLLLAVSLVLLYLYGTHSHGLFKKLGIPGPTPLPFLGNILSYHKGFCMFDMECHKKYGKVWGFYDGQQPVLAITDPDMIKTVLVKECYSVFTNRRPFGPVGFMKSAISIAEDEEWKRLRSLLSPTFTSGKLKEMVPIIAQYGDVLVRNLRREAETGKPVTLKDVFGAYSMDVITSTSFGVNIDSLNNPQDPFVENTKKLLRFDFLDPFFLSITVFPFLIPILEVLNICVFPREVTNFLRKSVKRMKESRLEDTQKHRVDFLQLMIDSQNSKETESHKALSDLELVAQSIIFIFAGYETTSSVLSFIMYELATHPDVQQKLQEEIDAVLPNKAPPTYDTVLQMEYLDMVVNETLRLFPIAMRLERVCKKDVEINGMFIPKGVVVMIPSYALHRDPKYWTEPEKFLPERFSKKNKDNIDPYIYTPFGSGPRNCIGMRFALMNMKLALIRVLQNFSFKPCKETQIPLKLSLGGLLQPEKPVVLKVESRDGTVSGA
Voltage-gated inwardly rectifying potassium channel KCNH2 (Homo sapiens), sequence (Q12809 whole entry, looked up): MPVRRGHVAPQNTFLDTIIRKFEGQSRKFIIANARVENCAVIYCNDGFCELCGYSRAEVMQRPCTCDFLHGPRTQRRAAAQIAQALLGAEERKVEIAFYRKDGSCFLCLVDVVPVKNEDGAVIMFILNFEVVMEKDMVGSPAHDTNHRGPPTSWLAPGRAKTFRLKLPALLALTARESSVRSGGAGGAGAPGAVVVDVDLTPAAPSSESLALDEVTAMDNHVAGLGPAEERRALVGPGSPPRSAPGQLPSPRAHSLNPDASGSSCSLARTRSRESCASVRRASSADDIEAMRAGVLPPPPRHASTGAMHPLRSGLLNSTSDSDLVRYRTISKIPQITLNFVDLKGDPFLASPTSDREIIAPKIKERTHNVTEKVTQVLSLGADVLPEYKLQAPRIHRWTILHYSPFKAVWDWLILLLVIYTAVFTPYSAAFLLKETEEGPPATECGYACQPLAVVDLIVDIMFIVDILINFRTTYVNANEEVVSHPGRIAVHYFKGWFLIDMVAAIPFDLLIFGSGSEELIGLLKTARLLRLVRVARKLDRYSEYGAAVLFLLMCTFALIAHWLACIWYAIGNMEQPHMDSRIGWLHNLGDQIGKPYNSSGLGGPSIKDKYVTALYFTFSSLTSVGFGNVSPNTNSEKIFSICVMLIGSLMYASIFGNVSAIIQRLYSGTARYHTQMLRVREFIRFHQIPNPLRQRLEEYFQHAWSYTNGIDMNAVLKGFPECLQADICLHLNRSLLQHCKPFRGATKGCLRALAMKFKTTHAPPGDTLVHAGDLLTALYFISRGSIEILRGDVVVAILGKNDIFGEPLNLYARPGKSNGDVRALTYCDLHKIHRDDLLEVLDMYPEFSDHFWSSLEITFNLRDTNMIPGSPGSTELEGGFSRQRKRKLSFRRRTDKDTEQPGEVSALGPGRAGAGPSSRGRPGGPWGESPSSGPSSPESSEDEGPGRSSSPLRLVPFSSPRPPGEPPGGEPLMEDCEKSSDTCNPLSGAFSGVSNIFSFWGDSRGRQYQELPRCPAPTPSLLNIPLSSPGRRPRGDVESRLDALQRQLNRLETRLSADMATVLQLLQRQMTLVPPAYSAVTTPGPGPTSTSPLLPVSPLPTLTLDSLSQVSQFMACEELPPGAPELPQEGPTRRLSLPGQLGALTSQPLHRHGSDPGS
Cytochrome P450 1A2 (Homo sapiens), sequence (P05177 whole entry, looked up): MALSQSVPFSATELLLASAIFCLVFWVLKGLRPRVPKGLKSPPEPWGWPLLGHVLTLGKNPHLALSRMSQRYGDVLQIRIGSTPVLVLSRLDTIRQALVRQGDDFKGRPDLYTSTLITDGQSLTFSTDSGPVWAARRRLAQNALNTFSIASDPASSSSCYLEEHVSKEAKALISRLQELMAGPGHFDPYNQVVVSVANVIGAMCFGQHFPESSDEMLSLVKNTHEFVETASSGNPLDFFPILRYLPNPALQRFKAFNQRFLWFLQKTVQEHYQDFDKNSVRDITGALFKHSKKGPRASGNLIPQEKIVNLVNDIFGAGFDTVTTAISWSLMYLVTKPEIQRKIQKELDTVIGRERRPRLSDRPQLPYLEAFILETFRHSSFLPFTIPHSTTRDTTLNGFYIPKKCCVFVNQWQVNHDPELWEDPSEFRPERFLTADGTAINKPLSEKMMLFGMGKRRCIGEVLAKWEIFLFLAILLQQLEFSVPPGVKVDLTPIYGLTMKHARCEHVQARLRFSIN
Cytochrome P450 2C9 (Homo sapiens), sequence (P11712 whole entry, looked up): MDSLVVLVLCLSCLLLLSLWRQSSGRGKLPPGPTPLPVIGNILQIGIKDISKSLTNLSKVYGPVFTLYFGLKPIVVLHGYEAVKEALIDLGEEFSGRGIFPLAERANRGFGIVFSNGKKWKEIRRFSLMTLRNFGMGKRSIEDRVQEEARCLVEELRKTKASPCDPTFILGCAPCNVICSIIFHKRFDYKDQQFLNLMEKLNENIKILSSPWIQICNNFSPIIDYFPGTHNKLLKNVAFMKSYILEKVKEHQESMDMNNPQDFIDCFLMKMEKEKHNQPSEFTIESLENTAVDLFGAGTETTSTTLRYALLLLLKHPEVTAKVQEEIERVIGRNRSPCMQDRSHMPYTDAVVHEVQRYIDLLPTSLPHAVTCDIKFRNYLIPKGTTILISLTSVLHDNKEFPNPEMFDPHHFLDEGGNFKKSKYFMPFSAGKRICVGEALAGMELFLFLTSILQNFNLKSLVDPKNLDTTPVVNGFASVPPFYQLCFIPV
Cytochrome P450 2D6 (Homo sapiens), sequence (P10635 whole entry, looked up): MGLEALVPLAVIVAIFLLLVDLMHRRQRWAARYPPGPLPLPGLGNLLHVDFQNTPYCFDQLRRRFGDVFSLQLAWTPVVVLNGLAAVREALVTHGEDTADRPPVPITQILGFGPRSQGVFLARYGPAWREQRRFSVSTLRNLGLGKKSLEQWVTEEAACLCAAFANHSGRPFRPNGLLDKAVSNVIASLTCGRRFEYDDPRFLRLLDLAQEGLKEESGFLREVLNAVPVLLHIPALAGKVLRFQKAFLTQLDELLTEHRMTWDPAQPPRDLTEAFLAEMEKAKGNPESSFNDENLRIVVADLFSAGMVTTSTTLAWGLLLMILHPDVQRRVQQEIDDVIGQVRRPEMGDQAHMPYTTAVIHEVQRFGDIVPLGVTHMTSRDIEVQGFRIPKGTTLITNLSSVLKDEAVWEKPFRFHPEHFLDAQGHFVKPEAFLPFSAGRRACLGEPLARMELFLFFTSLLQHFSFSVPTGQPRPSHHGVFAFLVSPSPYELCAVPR
Thyrotropin-releasing hormone receptor (Homo sapiens), sequence (P34981 whole entry, looked up): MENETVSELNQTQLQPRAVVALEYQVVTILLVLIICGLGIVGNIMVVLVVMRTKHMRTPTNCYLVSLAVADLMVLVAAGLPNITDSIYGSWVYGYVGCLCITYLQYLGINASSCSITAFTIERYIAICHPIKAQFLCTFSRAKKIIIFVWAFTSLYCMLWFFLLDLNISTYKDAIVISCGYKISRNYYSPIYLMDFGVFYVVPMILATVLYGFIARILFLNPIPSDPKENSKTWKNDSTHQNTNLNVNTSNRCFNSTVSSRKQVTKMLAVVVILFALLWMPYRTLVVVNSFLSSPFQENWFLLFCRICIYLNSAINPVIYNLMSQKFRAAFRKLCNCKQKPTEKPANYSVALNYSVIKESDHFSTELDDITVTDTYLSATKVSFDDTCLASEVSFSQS
Nuclear receptor subfamily 1 group I member 2 (Homo sapiens), sequence (O75469 whole entry, looked up): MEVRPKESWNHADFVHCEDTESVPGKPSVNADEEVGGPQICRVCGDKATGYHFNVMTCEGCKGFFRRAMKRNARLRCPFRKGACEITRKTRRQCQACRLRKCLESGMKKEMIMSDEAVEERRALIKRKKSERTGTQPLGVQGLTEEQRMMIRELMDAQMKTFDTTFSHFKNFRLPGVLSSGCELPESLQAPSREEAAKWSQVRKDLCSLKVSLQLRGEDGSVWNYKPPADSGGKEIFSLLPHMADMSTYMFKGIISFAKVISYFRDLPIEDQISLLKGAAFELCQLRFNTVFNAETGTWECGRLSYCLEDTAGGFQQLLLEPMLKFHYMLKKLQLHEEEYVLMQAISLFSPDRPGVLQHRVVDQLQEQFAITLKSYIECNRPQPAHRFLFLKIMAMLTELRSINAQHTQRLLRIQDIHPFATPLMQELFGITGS

As for `O=C(Nc1ccccc1)Nc1cnns1`, the Potency entry in [1], in assay [2], in [4], in [5], in [6] and in assay [7] was “inactive” each time. Further, the Potency result in [8] was “inactive”. Further, the Potency was 54.4 µM (active) in [3]; 31.7 µM (active) in assay [9]; 39.9 µM (active) in assay [10]; 35.6 µM (active) in assay [11]; 3.56 µM (active) in [12]; 3.56 µM (active) in assay [13].

For `COC(=O)c1cncn1C(C)c1ccccc1` (centres undefined), the Potency entry in [14], in assay [2], in [3], in [4], in assay [5] and in assay [15] was “inactive” throughout. In addition, the Potency entry in assay [6], in [7], in [8], in assay [16], in assay [12] and in assay [17] was “inactive” throughout. The Potency in assay [9] was 8.71 µM (active); in [10], 3.89 µM (active); in assay [11], 27.5 µM (active); in assay [13], 0.309 µM (active).

On to `CCCCC(O)(Cn1cncn1)c1ccc(Cl)cc1Cl` (centres undefined), for which the Potency entry in [1], in assay [4], in assay [6], in [7], in assay [8] and in [16] was “inactive” throughout. Besides, the Potency result in assay [17] was “inactive”. The Potency in assay [15] is 24.3 µM (active); in assay [9], 31.7 µM (active); in assay [10], 0.252 µM (active); in [11], 0.71 µM (active); in assay [12], 35.6 µM (active); in assay [13], 0.126 µM (active).

For the molecule `Nc1ccc([N+](=O)[O-])cc1[N+](=O)[O-]`, the Potency entry in assay [1], in assay [2], in assay [4], in [15], in assay [6] and in assay [7] was “inactive” in each case. Also, the Potency result in [8], in [10], in [11], in [17] and in assay [13] was “inactive” in each case. The figures for the Potency in assay [3], in assay [5] and in [12] were 47.3 µM (active), 47.3 µM (active) and 6.92 µM (active), respectively.

As to `[O-][Cl+]O`, the Potency result in [1], in assay [3], in assay [4], in assay [5], in assay [15] and in assay [6] was “inactive” in each case. Moreover, the Potency result in assay [7], in assay [8], in assay [16], in assay [9], in [10] and in assay [11] was “inactive” each time. Besides, the Potency entry in assay [12], in assay [17] and in [13] was “inactive” in each case.

For the molecule `NS(=O)(=O)C(F)(F)C(F)(F)C(F)(F)C(F)(F)C(F)(F)C(F)(F)C(F)(F)C(F)(F)F`, the Potency entry in assay [1], in assay [2], in assay [3], in assay [4], in assay [5] and in [6] was “inactive” in each case. Also, the Potency result in [7], in assay [8], in assay [16], in [9], in [12] and in [17] was “inactive” in each case. For the same molecule, in assay [13], the Potency entry was “inactive”. Besides, the Potency in [11] is 0.633 µM (active).

As for `CCCC(Cn1cncn1)c1ccc(Cl)cc1Cl` (centres undefined), the Potency result in assay [1], in assay [2], in assay [4], in assay [6], in assay [7] and in assay [8] was “inactive” throughout. In addition, the Potency result in assay [16], in assay [17] and in assay [13] was “inactive” each time. The Potency is 24.3 µM (active) in assay [15]; 31.7 µM (active) in assay [9]; 0.142 µM (active) in assay [10]; 5.64 µM (active) in assay [11]; 22.4 µM (active) in [12].
